Seven molecules from PubChem BioAssay (Tox21) can be followed below.

Unmarked numbers belong to inactive results. Results filed as inconclusive are left out. Activity calls are given as the source filed them. Unless noted, calls come from the whole dose curve.

Test [1] is described as follows: qHTS assay to identify small molecule agonists of the sonic hedgehog signaling (Shh) pathway (AID 1259368).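 Note: NIH/3T3-derived 3T3Gli1-Luc cells carrying a stable Gli1-driven firefly luciferase reporter; series mostly up to about 92 µM; nearly all actives have a fitted effect of over 15% in size.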 The procedure, abridged:
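Hedgehog pathway agonism scored by increased firefly luciferase luminescence in 3T3Gli1-Luc cells treated 24 hr at 37 C; detection used a 30 min room-temperature reagent incubation.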
In general terms: Quantitative high-throughput screening tests each substance at several concentrations.

Test [2] can be described thus: qHTS assay to identify small molecule antagonists of the sonic hedgehog signaling (Shh) pathway (AID 1259369). Note: nearly all actives have a fitted effect of over 45% in size. Note: potency is the fitted concentration of half-maximal effect. The procedure, abridged:
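NIH/3T3 stable Gli1-Luc clone, 2,000 cells/well, 4hr settle; cpd + conditioned medium 24hr; Luc reagent 30min RT; luminescence.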

The target in test [3] is Estrogen receptor beta (Homo sapiens) (UniProt Q92731). Description: qHTS assay to identify small molecule agonists of the estrogen receptor beta (ER-beta) signaling pathway (AID 1259377; active = well fitted activation curve with a large enough effect in the signal ratio in the repeat runs, not every such curve was filed as active; the % refers to the signal ratio). The procedure, abridged: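 HEK293T ER-beta-UAS-bla; 2% charcoal-stripped FBS; cells pre-incubated 6 hr, compound 16 hr, 37C/5% CO2; LiveBLAzer B/G FRET substrate 2 h RT; fluorescence intensity read.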
Sequence of Estrogen receptor beta (Homo sapiens) (Q92731 whole entry, looked up): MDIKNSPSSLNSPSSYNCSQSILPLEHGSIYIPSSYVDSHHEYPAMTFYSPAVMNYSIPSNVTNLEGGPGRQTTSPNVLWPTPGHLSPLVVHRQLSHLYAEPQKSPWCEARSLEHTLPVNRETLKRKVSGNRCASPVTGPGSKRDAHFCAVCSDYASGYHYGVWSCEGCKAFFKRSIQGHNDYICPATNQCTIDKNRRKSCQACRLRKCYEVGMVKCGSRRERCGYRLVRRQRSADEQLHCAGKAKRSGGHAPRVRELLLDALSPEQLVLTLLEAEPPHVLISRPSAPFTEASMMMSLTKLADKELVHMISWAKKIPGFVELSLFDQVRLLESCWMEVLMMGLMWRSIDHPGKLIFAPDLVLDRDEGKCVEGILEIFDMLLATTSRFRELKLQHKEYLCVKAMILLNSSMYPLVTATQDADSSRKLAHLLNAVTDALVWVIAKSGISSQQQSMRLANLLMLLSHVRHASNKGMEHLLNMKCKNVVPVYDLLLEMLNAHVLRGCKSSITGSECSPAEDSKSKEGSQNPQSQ

For test [4] the target is unchanged. Description: qHTS assay to identify small molecule antagonists of the estrogen receptor beta (ER-beta) signaling pathway (AID 1259378; active = well fitted inhibition curve with a large enough effect in the signal ratio in the repeat runs, not every such curve was filed as active; the % refers to the signal ratio; note: potency is the fitted concentration of half-maximal effect). The gist of the method: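 Antagonist mode: compounds added to beta-lactamase reporter HEK293T ER-beta-UAS cells stimulated with E2 (1nM final), 16 hr at 37C. LiveBLAzer B/G FRET substrate, 2 hours room temperature, fluorescence read-out.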

A short description of test [5]: qHTS assay to identify small molecule agonists of the androgen receptor (AR) signaling pathway in the presence of an antagonist - cell viability counter screen (AID 1259379; active = well fitted curve in the direction sought with a large enough effect in the repeat runs; an effect the other way counts as inactive or inconclusive; note: nearly all actives have a fitted effect of over 25% in size; note: potency is the fitted concentration of half-maximal effect;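 for activity change, negative = cytotoxicity: MDA-kb2 human breast cancer cells carrying an MMTV luciferase reporter; series mostly up to about 92 µM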). The procedure, abridged:
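MDA-kb2 viability measured by CellTiter-Fluor fluorescence in the same wells as the luciferase signal; nilutamide 3.0uM final; 15-point compound titration; 16 hr at 37C.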

The nature of test [6]: qHTS assay to identify small molecule agonists of the estrogen receptor beta (ER-beta) signaling pathway - cell viability counter screen (AID 1259380; active = well fitted curve in the direction sought with a large enough effect in the repeat runs; an effect the other way counts as inactive or inconclusive; note: nearly all actives have a fitted effect of over 30% in size; note: potency is the fitted concentration of half-maximal effect). The gist of the method:
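Measured: luminescence from CellTiter-Glo after 30 min at room temperature, added to wells already read for the LiveBLAzer FRET reporter (2 hr substrate); ER-beta-UAS-bla HEK293T cells had 16 hr compound treatment at 37C, 5% CO2.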

Test [7] has as its target Androgen receptor (Homo sapiens) (UniProt P10275). Description: qHTS assay to identify small molecule agonists of the androgen receptor (AR) signaling pathway in the presence of an antagonist (AID 1259381). Note: nearly all actives have a fitted effect of over 15% in size. Note: potency is the fitted concentration of half-maximal effect. The gist of the method:
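Luminescent ONE-Glo read, 30min at room temperature, follows 16hr compound exposure (15 concentrations) of MDA-kb2 cells at 37C, 0% CO2, with nilutamide added at 3.0uM final.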

Test [8] is described as follows: qHTS assay to identify small molecule antagonists of the estrogen receptor beta (ER-beta) signaling pathway - cell viability counter screen (AID 1259382; active = well fitted curve in the direction sought with a large enough effect in the repeat runs; an effect the other way counts as inactive or inconclusive;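 note: HEK293T cells carrying ER-beta-UAS-bla reporter stimulated with estradiol; series mostly up to about 92 µM; nearly all actives have a fitted effect of over 55% in size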). The procedure, abridged: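 Readout: luminescence, CellTiter-Glo, same wells as bla assay. System: ER-beta-UAS-bla GripTite HEK293T, 2% charcoal-stripped FBS. Exposure: compounds plus 1nM 17-beta-estradiol, 16 hr, 37C.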

Test [9] addresses Estrogen receptor (Homo sapiens) (UniProt P03372). The test is described as follows: qHTS assay to identify small molecule agonists of the estrogen receptor alpha (ER-alpha) signaling pathway in the presence of an antagonist (AID 1259383). Note: top concentration of the series differs between compounds; nearly all actives have a fitted effect of over 15% in size. The procedure, abridged: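 Quantitative HTS confirmation: compounds titrated at 15 concentrations onto estrogen-deprived VM7Luc4E2 cells carrying a four-ERE luciferase construct, with ICI-182,780 present at 10.0nM final. Signal is luminescence after 22hr exposure.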

Test [10] in a line: qHTS assay to identify small molecule agonists or antagonists of the thyroid stimulating hormone receptor (TSHR) signaling pathway - wild type cell line counter screen (AID 1259384). The procedure, abridged: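 Counter screen in untransfected Hek293: compounds (15-point titration, triplicate) plus phosphodiesterase inhibitor Ro20-1724 added after 18 h plating; 30 min RT. Intracellular cAMP via competitive d2/cryptate immunoassay, 1 h incubation.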

Test [11] has as its target Thyrotropin receptor (Homo sapiens) (UniProt P16473). The test is described as follows: qHTS assay to identify small molecule antagonists of the thyroid stimulating hormone receptor (TSHR) signaling pathway (AID 1259385). Note: nearly all actives have a fitted effect of over 20% in size. The gist of the method:
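Antagonist mode: compound-treated TSHR-expressing HEK293 cells were stimulated with 1.5 ng/mL TSH (final) in presence of Ro20-1724 for 30 min at RT. HTRF cAMP detection after 1 h; each compound tested at 15 concentrations, triplicate.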

A short description of test [12]: qHTS assay to identify small molecule agonists of the estrogen receptor alpha (ER-alpha) signaling pathway in the presence of an antagonist - cell viability counter screen (AID 1259386; active = well fitted curve in the direction sought with a large enough effect in the repeat runs; an effect the other way counts as inactive or inconclusive;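 note: cells exposed to compounds for 22 h at 37 °C before the viability read; nearly all actives have a fitted effect of over 30% in size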; note: potency is the fitted concentration of half-maximal effect; for activity change, negative = cytotoxicity: series mostly up to about 92 µM). The procedure, abridged: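 The test measures whether compounds kill ER-alpha reporter cells (VM7Luc4E2) under antagonist co-treatment (ICI-182,780, 10.0nM). Fluorescence from CellTiter-Fluor is read after a 22hr exposure.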

Test [13] has as its target Progesterone receptor (Homo sapiens) (UniProt P06401). The test is described as follows: qHTS assay to identify small molecule agonists of the progesterone receptor (PR) signaling pathway (AID 1346784). Note: nearly all actives have a fitted effect of over 30% in size. The gist of the method:
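Beta-lactamase reporter read-out: after 16 hr compound treatment at 37C and a further 2 hr at room temperature with LiveBLAzer B/G FRET substrate, fluorescence was measured in PR-UAS-bla HEK 293T cells grown in 2% charcoal-stripped serum.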

Test [14] has the same target. Description: qHTS assay to identify small molecule antagonists of the progesterone receptor (PR) signaling pathway (AID 1346795; active = well fitted inhibition curve with a large enough effect in the signal ratio in the repeat runs, not every such curve was filed as active; the % refers to the signal ratio; note: potency is the fitted concentration of half-maximal effect). The procedure, abridged:
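Read-out is fluorescence from the LiveBLAzer B/G FRET substrate, cleaved by a UAS-controlled beta-lactamase in PR-UAS-bla HEK293T cells after 16 hr exposure to compound plus 1 nM promegestone (final), followed by 2 hr at room temperature.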

A short description of test [15]: qHTS assay to identify small molecule antagonists of the progesterone receptor (PR) signaling pathway - cell viability counter screen (AID 1346798; active = well fitted curve in the direction sought with a large enough effect in the repeat runs; an effect the other way counts as inactive or inconclusive;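 note: HEK293T PR-UAS-bla cells stimulated with the agonist R5020; series mostly up to about 92 µM; nearly all actives have a fitted effect of over 50% in size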). The procedure, abridged:
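HEK293T PR-UAS-bla, 2% charcoal-stripped FBS; 4 hr pre-plate; cpd + R5020, 16 h 37C; LiveBLAzer read first; then CellTiter-Glo 30 min RT, luminescence.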

A short description of test [16]: qHTS assay to identify small molecule agonists of the progesterone receptor (PR) signaling pathway - cell viability counter screen (AID 1346799). Note: nearly all actives have a fitted effect of over 45% in size. The procedure, abridged: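 Luminescence from CellTiter-Glo, added after the beta-lactamase FRET read in the same wells, gave cytotoxicity in PR-UAS-bla HEK293T cells treated with compounds for 16 hr at 37C.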
The nature of test [17]: qHTS assay to identify small molecule agonists of the TGF-beta/Smad signaling pathway - cell viability counter screen (AID 1346829; active = well fitted curve in the direction sought with a large enough effect in the repeat runs; an effect the other way counts as inactive or inconclusive; note: top concentration of the series differs between compounds; nearly all actives have a fitted effect of over 45% in size). The gist of the method:
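Here the cytotoxicity of library compounds is measured in SBE-bla HEK 293T cells treated for 5 hr, using CellTiter-Glo added to wells already read for the beta-lactamase reporter.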

Test [18] in a line: qHTS assay to identify small molecule agonists of the TGF-beta/Smad signaling pathway (AID 1346859; active = well fitted activation curve with a large enough effect in the signal ratio in the repeat runs, not every such curve was filed as active; the % refers to the signal ratio; note: series mostly up to about 77 µM). The gist of the method:
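SBE-bla HEK 293T, 4,000 cells/well, plated o/n; cpd in DMSO, 5 hr, 37 C/5% CO2; B/G FRET substrate 2 hr RT; ex 405, em 460/530 nm.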

Test [19] is described as follows: qHTS assay to identify small molecule antagonists of the TGF-beta/Smad signaling pathway - cell viability counter screen (AID 1346824; active = well fitted curve in the direction sought with a large enough effect in the repeat runs; an effect the other way counts as inactive or inconclusive; note: nearly all actives have a fitted effect of over 50% in size). The procedure, abridged: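 Cytotoxicity counter-screen run in the same wells as the beta-lactamase Smad reporter read: CellTiter-Glo luminescence after 30 min at room temperature. HEK 293T SBE-bla cells had 5 hr compound exposure at 37 C with TGF-beta1 (0.25 ng/mL stock).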

The target of test [20] is Thyrotropin-releasing hormone receptor (Homo sapiens) (UniProt P34981). Description: qHTS assay to identify small molecule antagonists of the thyrotropin-releasing hormone receptor (TRHR) signaling pathway (AID 1346877; active = well fitted inhibition curve with a large enough effect in the repeat runs, not every such curve was filed as active; note: series mostly up to about 51 µM). The gist of the method:
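Overnight-plated (18 h, 37 °C) HEK293 cells expressing TRHR were dye-loaded 2 h, treated with compound, then stimulated with TRH at 1 nM final. Fluorescence intensity was captured every second for 3 min.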
% is set by controls: 0 for no effect and ±100 for the full control effect.

Sequence of Androgen receptor (Homo sapiens) (P10275 whole entry, looked up): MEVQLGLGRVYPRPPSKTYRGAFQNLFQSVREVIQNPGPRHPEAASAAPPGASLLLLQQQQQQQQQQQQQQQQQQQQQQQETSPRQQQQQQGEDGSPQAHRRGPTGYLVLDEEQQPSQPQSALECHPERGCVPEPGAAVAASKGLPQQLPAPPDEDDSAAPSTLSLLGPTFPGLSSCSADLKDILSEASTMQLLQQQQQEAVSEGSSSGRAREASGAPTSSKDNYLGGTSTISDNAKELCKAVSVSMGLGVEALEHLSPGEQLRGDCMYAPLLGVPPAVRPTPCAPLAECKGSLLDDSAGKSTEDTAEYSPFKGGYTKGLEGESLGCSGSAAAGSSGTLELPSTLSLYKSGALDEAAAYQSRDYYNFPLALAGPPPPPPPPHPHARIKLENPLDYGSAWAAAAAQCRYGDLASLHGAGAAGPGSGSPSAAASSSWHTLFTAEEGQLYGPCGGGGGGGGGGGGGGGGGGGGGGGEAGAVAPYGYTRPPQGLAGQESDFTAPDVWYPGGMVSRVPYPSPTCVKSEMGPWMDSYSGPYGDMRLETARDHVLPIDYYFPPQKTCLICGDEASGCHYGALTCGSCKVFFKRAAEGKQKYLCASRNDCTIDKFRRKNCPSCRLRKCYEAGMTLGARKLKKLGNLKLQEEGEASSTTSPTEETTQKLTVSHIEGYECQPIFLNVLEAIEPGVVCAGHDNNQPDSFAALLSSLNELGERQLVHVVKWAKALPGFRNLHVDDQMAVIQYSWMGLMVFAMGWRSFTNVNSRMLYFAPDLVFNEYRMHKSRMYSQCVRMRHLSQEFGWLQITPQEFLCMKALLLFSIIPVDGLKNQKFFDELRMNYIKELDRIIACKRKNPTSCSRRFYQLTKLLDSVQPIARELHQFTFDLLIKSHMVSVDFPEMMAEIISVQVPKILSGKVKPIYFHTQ
Sequence of Progesterone receptor (Homo sapiens) (P06401 whole entry, looked up): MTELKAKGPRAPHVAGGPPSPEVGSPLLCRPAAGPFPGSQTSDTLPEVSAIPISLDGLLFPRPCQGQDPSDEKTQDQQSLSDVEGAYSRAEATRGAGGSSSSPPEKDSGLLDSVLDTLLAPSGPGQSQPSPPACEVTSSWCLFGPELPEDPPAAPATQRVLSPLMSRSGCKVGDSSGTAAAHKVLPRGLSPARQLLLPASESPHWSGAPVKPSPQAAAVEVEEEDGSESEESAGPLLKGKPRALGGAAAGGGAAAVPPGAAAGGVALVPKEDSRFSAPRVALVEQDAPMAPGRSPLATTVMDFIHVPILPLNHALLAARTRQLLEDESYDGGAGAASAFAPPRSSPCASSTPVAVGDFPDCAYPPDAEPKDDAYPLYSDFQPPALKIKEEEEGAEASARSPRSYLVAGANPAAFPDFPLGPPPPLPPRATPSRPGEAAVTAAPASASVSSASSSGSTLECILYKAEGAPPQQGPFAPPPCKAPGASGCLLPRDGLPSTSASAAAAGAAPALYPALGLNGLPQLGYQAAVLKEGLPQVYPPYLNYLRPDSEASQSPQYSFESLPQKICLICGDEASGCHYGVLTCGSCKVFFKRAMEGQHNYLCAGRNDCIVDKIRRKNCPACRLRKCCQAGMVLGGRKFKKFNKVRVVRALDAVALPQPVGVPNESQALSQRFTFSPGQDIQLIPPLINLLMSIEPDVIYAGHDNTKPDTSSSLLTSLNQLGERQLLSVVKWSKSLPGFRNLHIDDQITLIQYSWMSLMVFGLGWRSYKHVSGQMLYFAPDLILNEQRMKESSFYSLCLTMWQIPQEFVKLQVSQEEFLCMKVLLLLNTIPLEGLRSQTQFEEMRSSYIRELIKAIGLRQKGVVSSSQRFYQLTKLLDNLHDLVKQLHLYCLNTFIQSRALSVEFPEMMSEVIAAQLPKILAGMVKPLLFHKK
Sequence of Estrogen receptor (Homo sapiens) (P03372 whole entry, looked up): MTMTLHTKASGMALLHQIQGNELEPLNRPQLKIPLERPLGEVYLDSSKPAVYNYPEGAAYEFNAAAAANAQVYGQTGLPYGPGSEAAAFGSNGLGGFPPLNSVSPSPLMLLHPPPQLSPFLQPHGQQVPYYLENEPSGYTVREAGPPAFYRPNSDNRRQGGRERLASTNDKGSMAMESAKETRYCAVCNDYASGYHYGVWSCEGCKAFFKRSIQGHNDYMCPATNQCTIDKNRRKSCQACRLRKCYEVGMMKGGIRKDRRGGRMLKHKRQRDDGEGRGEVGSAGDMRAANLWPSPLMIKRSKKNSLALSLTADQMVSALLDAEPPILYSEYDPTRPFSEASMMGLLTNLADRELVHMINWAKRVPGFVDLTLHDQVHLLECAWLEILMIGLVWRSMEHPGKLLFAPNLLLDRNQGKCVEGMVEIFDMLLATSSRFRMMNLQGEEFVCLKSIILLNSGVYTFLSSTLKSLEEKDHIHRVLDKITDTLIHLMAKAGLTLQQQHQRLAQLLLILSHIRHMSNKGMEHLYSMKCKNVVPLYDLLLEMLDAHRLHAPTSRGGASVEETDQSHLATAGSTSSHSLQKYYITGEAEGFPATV
Sequence of Thyrotropin receptor (Homo sapiens) (P16473 whole entry, looked up): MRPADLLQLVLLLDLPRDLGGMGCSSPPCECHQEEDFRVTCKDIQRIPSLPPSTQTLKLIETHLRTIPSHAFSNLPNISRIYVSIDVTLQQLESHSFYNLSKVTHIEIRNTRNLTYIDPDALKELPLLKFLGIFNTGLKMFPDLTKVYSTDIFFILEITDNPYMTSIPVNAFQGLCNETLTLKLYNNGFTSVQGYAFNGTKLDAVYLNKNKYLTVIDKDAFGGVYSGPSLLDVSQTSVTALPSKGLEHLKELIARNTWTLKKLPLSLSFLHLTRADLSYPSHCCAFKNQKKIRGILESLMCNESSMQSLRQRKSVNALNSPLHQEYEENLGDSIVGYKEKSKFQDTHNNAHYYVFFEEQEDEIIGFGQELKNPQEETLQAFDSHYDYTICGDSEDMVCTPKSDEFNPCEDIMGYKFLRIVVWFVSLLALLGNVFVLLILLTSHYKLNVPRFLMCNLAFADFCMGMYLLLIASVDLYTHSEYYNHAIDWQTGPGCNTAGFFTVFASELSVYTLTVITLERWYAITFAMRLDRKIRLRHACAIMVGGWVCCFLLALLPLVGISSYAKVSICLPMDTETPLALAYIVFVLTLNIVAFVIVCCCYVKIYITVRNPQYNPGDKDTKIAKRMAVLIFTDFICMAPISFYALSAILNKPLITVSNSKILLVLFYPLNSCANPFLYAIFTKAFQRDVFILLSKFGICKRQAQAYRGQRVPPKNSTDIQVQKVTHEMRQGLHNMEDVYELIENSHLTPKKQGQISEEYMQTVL
Sequence of Thyrotropin-releasing hormone receptor (Homo sapiens) (P34981 whole entry, looked up): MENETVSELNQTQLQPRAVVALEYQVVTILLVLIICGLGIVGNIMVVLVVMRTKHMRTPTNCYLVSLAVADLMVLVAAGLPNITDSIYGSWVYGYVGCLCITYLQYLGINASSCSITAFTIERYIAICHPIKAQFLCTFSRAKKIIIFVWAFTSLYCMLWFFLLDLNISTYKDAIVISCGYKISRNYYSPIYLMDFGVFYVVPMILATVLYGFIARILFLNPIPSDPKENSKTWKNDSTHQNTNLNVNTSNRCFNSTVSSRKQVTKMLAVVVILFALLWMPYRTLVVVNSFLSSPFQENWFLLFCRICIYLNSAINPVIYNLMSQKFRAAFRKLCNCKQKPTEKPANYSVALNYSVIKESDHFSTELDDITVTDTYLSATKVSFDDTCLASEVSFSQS

As for `CCCOC(=O)c1ccc(N)cc1`, the Potency entry in test [1], in test [2], in test [3], in [4], in test [5] and in test [6] was “inactive” throughout. Further, the Potency entry in [7], in [8], in test [9], in test [11], in test [12] and in test [13] was “inactive” in each case. Further, the Potency result in [14], in [15] and in test [16] was “inactive” each time. Besides, the result in test [10], in test [17] and in [18] was inactive.

In the case of `CC(C)(C)CC(C)(C)c1ccc(OCCO)cc1`, the Potency result in test [1], in test [3], in [7], in test [9] and in [13] was “inactive” throughout. For the same molecule, the Potency in test [2] is 15.3 µM (active); in [4] it was 43 µM (active); in [5], 30.5 µM (active); in test [12] it was 34.2 µM (active); in test [14] it was 48.3 µM (active). Also, the result in test [19], in test [17], in test [18] and in test [20] was inactive.

Turning to `CC1CC(O)CC(C)(C)C1` (configuration not stated), the Potency entry in test [1], in test [2], in [3], in test [4], in [5] and in [8] was “inactive” throughout. The Potency result in [11], in test [12], in test [13] and in test [14] was “inactive” each time. Further, the result in [10], in test [19], in test [17], in test [18] and in test [20] was inactive.

As to `CC(=N\O)/C(C)=N/O`, the Potency result in test [1], in test [2], in [3], in [4], in [5] and in test [6] was “inactive” in each case. The Potency result in test [8], in test [11], in [12] and in test [13] was “inactive” throughout. The molecule was called inactive in [10], in [19], in [17], in test [18] and in test [20].

For the molecule `CCCCCC=CCC=CCCCCCCCC(=O)OCC`, the Potency result in test [1], in [2], in test [3], in test [4], in test [5] and in test [8] was “inactive” in each case. The Potency result in test [9], in test [11], in [12], in test [14], in test [15] and in test [16] was “inactive” throughout. In [6], the Potency is 29.8 µM (active). Further, the molecule was classed as inactive in [10], in test [19], in test [17], in test [18] and in test [20].

For `CCCC(=O)O[C@]1(C(=O)COC(=O)CC)CC[C@H]2[C@@H]3CCC4=CC(=O)CC[C@]4(C)[C@H]3[C@@H](O)C[C@@]21C`, the activity change in test [1] was -1.53% [at 18.9 µM, active compounds read high]. Further, the activity change, negative = inhibition is -24.8% [at 19 µM] in [2] and -1.62% [at 19 µM] in test [11]. Besides, the activation was 6.24% [at 19 µM] in test [3], 0.91% [at 19 µM] in [9], 3.7% [at 19 µM] in test [13] and 5.59% [at 15.8 µM] in test [18]. The activity, negative = inhibition in test [4] is 1.87% [at 19 µM]; in test [20] it was -1.85% [at 10.5 µM]. For the same molecule, the activity change, negative = cytotoxicity in test [5] was 0.279% [at 19 µM]; in [6] it was 1.26% [at 19 µM]; in test [8] it was 2.67% [at 19 µM]; in test [12] it was 2.18% [at 19 µM]; in [15], -3.5% [at 18.9 µM]; in [16] it was 17.2% [at 19 µM]. For the same molecule, the activity change, negative = cytotoxicity in [17] is -0.518% [at 15.8 µM]. Moreover, the Potency in [7] is 0.184 µM (active). In addition, the cAMP activity change in [10] was 6.72% [at 18.9 µM]. Further, the viability change, negative = cytotoxic in [19] is -0.584% [at 15.8 µM].

Turning to `CN(C(=O)C(Cl)Cl)c1ccc(OC(=O)c2ccco2)cc1`, the Potency entry in test [1], in [2], in test [3], in [5], in test [6] and in [7] was “inactive” in each case. Moreover, the Potency result in test [8], in test [11], in [12], in test [13], in test [14] and in [15] was “inactive” throughout. Also, the Potency result in [16] is “inactive”. Further, the outcome in test [10], in test [19], in test [17], in test [18] and in test [20] was inactive.
